Reference: PubChem BioAssay
Active and inactive are the calls of the source.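 Rule for the calls: active = thallium flux through the channel raised or lowered by more than 3 SD from vehicle-only wells, actives on both sides; inactive = the rest.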

Key:
Experiment in all cases: modulators of BK channel variants, profiling panel, selectivity assay, cell-based, U2OS BacMam, thallium flux, beta subunits (AID 1259406);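 note: initial slope of Thallos dye fluorescence rise after thallium is added; log ratio against the mean of 0.3% DMSO vehicle wells on the same plate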
[1] = system: F380Y; conditions: at 30 µM
[2] = system: F380Y/beta1; conditions: at 30 µM
[3] = system: F380Y/beta2Delta; conditions: at 30 µM
[4] = system: F380Y/beta4; conditions: at 30 µM
[5] = target: Calcium-activated potassium channel subunit alpha-1 (Homo sapiens) + Leucine-rich repeat-containing protein 26 (Homo sapiens) (UniProt Q12791+Q2I0M4); conditions: F380Y/Slo1WT/gamma1, at 30 µM
[6] = system: R275C; conditions: at 30 µM
[7] = system: R275C/beta1; conditions: at 30 µM
[8] = system: R275C/beta2Delta; conditions: at 30 µM
[9] = system: R275C/beta4; conditions: at 30 µM
[10] = system: R275C/Slo1WT/beta2; conditions: at 30 µM

Measured: log fold change Tl+ flux

Chain of Calcium-activated potassium channel subunit alpha-1 (Homo sapiens) + Leucine-rich repeat-containing protein 26 (Homo sapiens) (Q2I0M4 whole entry, looked up, one chain of several): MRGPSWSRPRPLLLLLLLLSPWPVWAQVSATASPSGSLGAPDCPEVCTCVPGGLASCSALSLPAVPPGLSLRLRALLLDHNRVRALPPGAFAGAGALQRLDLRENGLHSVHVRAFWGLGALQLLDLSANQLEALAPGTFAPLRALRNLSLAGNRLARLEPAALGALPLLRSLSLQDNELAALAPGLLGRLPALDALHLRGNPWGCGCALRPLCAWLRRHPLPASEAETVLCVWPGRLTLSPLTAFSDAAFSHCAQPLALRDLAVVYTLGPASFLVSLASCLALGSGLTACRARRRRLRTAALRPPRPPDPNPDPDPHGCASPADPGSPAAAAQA

Cc1ccc(-c2nc(N=CNOC(=O)c3ccc([N+](=O)[O-])cc3)sc2C)cc1Cl
active: [2] 0.126 | [4] 0.147 | [8] 0.13 | [9] 0.142
inactive: [1] 0.0323 | [3] 0.0425 | [5] 0.102 | [6] 0.00635 | [7] 0.0986 | [10] 0.0243

NC1(C(=O)O)CCSCC1
inactive: [1] -0.0475 | [2] 0.00895 | [3] -0.0146 | [4] 0.00194 | [5] -0.0223 | [6] -0.0154 | [7] -0.0495 | [8] 0.0435 | [9] -0.00913 | [10] -0.00295

O=C1c2ccccc2C(=O)N1CNc1ccc(Oc2ccc(Cl)cc2)cc1
active: [2] 0.986 | [4] 0.151 | [5] 0.327 | [7] 0.443 | [9] 0.104
inactive: [1] 0.0258 | [3] 0.0357 | [6] 0.06 | [8] 0.0194 | [10] 0.0127

CC(=NO)c1ccc2c(c1)C(C)(C)CCC2(C)C
active: [1] -0.246 | [2] -0.197 | [3] -0.444 | [4] -0.152 | [5] -0.146
inactive: [6] -0.00509 | [7] 0.0184 | [8] -0.00725 | [9] -0.0253 | [10] -0.0443

Cc1ccc(S(=O)(=O)N2Cc3ccccc3C(C)CC23CCCCC3)cc1 (stereo not given)
active: [4] -0.175 | [6] -0.0799 | [7] -0.119
inactive: [1] -0.0732 | [2] -0.033 | [3] -0.0539 | [5] -0.0898 | [8] -0.0411 | [9] -0.0534 | [10] 0.009

NC(=NNC(=O)c1cccnc1)c1ccncc1
inactive: [1] 0.0309 | [2] -0.00892 | [3] 0.0142 | [4] 0.00925 | [5] -0.00474 | [6] -0.039 | [7] 0.0056 | [8] 0.00736 | [9] 0.00943 | [10] -0.0381

CC(C)(C)NC(=S)NNc1c(Cl)cncc1Cl
inactive: [1] -0.00302 | [2] -0.0136 | [3] -0.0137 | [4] -0.0352 | [5] -0.035 | [6] 0.0328 | [7] 0.0635 | [8] 0.00425 | [9] -0.00379 | [10] 0.0133

O=C1CSCC(=O)N1c1csc(C(F)(F)F)c1-c1ccccc1
active: [2] 0.0869 | [7] 0.122 | [9] 0.11
inactive: [1] -0.0223 | [3] -0.00325 | [4] 0.0035 | [5] 0.0169 | [6] 0.0132 | [8] 0.0241 | [10] -0.00785

Cc1ccc(C)n1N(C)c1ccc([N+](=O)[O-])cn1
inactive: [2] -0.0343 | [3] -0.0717 | [4] 0.0203 | [5] -0.0125 | [6] -0.0076 | [7] -0.0949 | [8] -0.0509 | [9] 0.0498 | [10] 0.00416
active: [1] -0.186

CCCCCCCCCCCCSC(=S)NCC1CCCO1 (stereo not given)
inactive: [1] 0.0353 | [2] 0.0262 | [3] 0.0128 | [4] 0.0306 | [5] 0.0128 | [6] -0.00711 | [7] -0.0124 | [8] 0.0322 | [9] -0.00355 | [10] -0.00192

NC(=NC(=O)c1cccs1)c1cccs1
inactive: [1] 0.00622 | [2] 0.0573 | [3] 0.0445 | [4] 0.0177 | [5] 0.0217 | [6] 0.0451 | [7] 0.0586 | [8] 0.0615 | [9] 0.0555 | [10] 0.0314

Cc1cc(C(=O)ON=C(N)c2ccc([N+](=O)[O-])o2)no1
inactive: [1] 0.0152 | [2] 0.0208 | [3] 0.0122 | [4] 0.0216 | [5] 0.00414 | [6] -0.00373 | [7] 0.00585 | [8] -0.00874 | [9] 0.0176 | [10] -0.0342

Cc1noc(C=Cc2sccc2C2OCCO2)c1[N+](=O)[O-]
inactive: [1] 0.00373 | [2] 0.00792 | [3] -0.0403 | [4] -0.0687 | [5] -0.0936 | [6] 0.00445 | [7] -0.0604 | [8] -0.0701 | [9] -0.00776 | [10] -0.000775

COCCCNC(=O)C(C#N)=CN(C)C
inactive: [1] -0.062 | [2] -0.0601 | [4] 0.0041 | [5] -0.0197 | [6] -0.0308 | [7] -0.0584 | [8] -0.0395 | [9] -0.0325 | [10] 0.0541
active: [3] -0.103

Cc1nnc(-c2ccccn2)[nH]c1=O
inactive: [1] -0.0188 | [2] -0.0365 | [3] -0.0191 | [4] -0.0613 | [5] 0.0158 | [6] 0.0139 | [7] -0.0558 | [8] 0.00421 | [9] -0.00382 | [10] 0.0227

CC(C)c1ccc(NC(=S)NC2CC3CC2C2C=CCC32)cc1 (stereo not given)
active: [4] -0.422 | [5] -0.206 | [6] -0.205 | [7] -0.152 | [8] -0.109 | [9] -0.11
inactive: [1] 0.00954 | [2] -0.00688 | [3] -0.0661 | [10] -0.0657

Cn1ncc2ccccc2c1=O
inactive: [1] 0.0178 | [2] 0.0239 | [3] 0.0287 | [4] 0.0126 | [5] -0.0763 | [6] -0.0283 | [7] -0.0396 | [8] 0.0689 | [9] -0.014 | [10] 0.00701

COC(OC)c1ccc(C#N)c(SC)n1
inactive: [1] 0.0176 | [2] -0.0051 | [3] 0.00992 | [4] 0.0407 | [5] -0.00294 | [6] -0.0258 | [7] -0.00195 | [8] 0.0434 | [9] -0.0479 | [10] -0.0163

CC(C)=CC(C)=NNc1c([N+](=O)[O-])cc(C(F)(F)F)cc1[N+](=O)[O-]
inactive: [1] 0.0422 | [2] 0.0383 | [3] 0.0202 | [4] 0.0221 | [5] -0.0328 | [6] 0.043 | [7] -0.0463 | [8] -0.0753 | [9] -0.00952 | [10] 0.0191

Cc1cc(NC(=O)Nc2nc(-c3ccc(C)c(Cl)c3)c(C)s2)c(C(F)(F)F)o1
inactive: [1] 0.0531 | [2] 0.0378 | [3] 0.0304 | [4] -0.0149 | [5] 0.0333 | [6] 0.0173 | [7] -0.0274 | [8] 0.015 | [9] 0.0593 | [10] 0.0144

CSc1nnc(SCC(=O)c2ccc3c(c2)OCCO3)s1
active: [7] -0.119 | [8] -0.146 | [9] -0.0816
inactive: [1] -0.00388 | [2] -0.019 | [3] -0.0362 | [4] -0.049 | [5] -0.0346 | [6] -0.06 | [10] -0.0418

S=c1sc2c(s1)SCC1(CS2)OCCO1
inactive: [1] -0.0425 | [2] 0.0267 | [3] -0.0279 | [4] 0.0791 | [5] 0.000395 | [6] -0.0211 | [7] -0.0642 | [8] -0.0207 | [9] -0.0357 | [10] -0.00583

CN1CCN(CC(=O)Nc2ccccc2Oc2ccccc2)CC1
inactive: [1] 0.0235 | [2] 0.0196 | [3] 0.0764 | [4] 0.0239 | [5] 0.0414 | [6] -2.9e-05 | [7] 0.00212 | [8] 0.00784 | [9] 0.00808 | [10] 0.0378

Cc1nc(-c2ccc(S(=O)(=O)N3CCCN(c4ccc(C(F)(F)F)cn4)CC3)s2)cs1
active: [4] -0.105
inactive: [1] 0.00624 | [2] -0.00592 | [3] -0.0273 | [5] 0.00148 | [6] -0.0736 | [7] -0.0131 | [8] -0.0332 | [9] -0.00508 | [10] 0.0123
